Experimental data published in PubChem BioAssay AID1946 (Johns Hopkins Ion Channel Center, 2009).
Out of some 2,400 compounds screened, about 180 (7.5%) were called active.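 The calls were made as follows: active = readout below zero, meaning a drop past 3 SD under the dofetilide-free negative control mean; inactive = the rest.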 The sample as a whole holds a higher share of actives than the screen did.

The compounds below were run against Potassium voltage-gated channel subfamily KQT member 2 (Rattus norvegicus) (UniProt O88943) (assay: KCNQ2 blockade in CHO cells – cell-based, FluxOR thallium flux, counter-screen for hERG block protector project, confirmation (AID 1946)). Details: FluxOR thallium flux fluorescence, at 10 µM, hits give low values.
Sequence of Potassium voltage-gated channel subfamily KQT member 2 (Rattus norvegicus) (O88943 whole entry, looked up): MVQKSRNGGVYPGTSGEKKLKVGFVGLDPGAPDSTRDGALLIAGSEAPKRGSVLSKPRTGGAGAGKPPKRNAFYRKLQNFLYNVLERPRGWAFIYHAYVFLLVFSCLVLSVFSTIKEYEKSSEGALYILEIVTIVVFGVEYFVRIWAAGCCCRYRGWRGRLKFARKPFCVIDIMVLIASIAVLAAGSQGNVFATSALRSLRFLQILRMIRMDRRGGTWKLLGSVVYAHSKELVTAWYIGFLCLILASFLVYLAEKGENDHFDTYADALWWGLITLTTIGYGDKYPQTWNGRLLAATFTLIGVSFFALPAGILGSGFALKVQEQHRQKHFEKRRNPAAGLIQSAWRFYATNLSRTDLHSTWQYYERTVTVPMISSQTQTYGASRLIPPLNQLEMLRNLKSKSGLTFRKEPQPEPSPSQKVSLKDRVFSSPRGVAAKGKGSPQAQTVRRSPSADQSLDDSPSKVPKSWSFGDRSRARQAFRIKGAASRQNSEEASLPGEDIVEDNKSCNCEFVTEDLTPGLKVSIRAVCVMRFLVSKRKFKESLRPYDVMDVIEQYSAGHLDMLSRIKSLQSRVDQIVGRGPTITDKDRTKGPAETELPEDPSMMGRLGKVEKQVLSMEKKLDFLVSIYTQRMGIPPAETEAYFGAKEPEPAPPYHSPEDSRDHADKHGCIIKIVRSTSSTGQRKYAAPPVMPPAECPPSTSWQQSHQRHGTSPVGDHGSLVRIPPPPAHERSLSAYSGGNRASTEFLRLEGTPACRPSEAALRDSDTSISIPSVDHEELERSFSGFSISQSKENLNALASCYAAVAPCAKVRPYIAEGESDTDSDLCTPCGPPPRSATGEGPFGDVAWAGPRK

Compound | activity change vs negative control
O=C(Cn1ncc2c3ccccc3n(Cc3ccccc3F)c2c1=O)N1CCC2(CC1)OCCO2 | 64.8% (inactive)
O=C(O)CCC(=O)NCCC1=c2ccccc2=N/C1=C\c1c(O)n(Cc2ccc(F)cc2)c(=S)[nH]c1=O | -3.3% (active)
O=c1[nH]c(O)c(/C=C2/C=CC(c3cc(Cl)ccc3Cl)=N2)c(=O)[nH]1 | -2.7% (active)
COc1ccccc1N1CCN(Cc2ccc(F)cc2)CC1 | 8.2% (inactive)
O=c1[nH]c(=S)[nH]c(O)c1/C=C1/C=c2ccccc2=N1 | -4.3% (active)
CC(=NCc1ccco1)c1c(O)n(-c2ccc(C)cc2)c(=O)[nH]c1=O | 18.6% (inactive)
C1CCC2S[C@H]3CCCCC3NC2C1 (stereo not given in full) | 6.1% [zero marks the 3-SD hit cutoff] (inactive)
CCCCn1c(O)c(C(CC)=Nc2ccc(OCC)cc2)c(=O)[nH]c1=O | 3.2% (inactive)
Cc1ccc(-n2c(O)c(/C=N/Nc3ccccc3)c(=O)[nH]c2=O)cc1C | 18.8% (inactive)
NCCc1ccc(S(N)(=O)=O)cc1 | -1.5% [zero marks the 3-SD hit cutoff] (active)
Cc1nc2ccccc2c(=O)n1-c1cc([N+](=O)[O-])cc([N+](=O)[O-])c1 | -5.3% (active)
O=C1NC(=O)N(c2ccccc2)C(=O)/C1=C/c1ccc(Sc2ccccc2)o1 | -2.5% (active)
CCCc1[nH]nc2c1C1(C(=O)N(Cc3ccccc3)c3ccccc31)C(C(=O)OC)=C(N)O2 (stereo not given) | 3.3% [zero marks the 3-SD hit cutoff] (inactive)
O=c1c2cc(Br)ccc2[nH]c(=S)n1-c1ccccc1 | 9.1% [zero marks the 3-SD hit cutoff] (inactive)
CCOC(=O)Cn1cc([N+](=O)[O-])nc1[N+](=O)[O-] | 14.6% [zero marks the 3-SD hit cutoff] (inactive)
CN1C(=O)/C(=C/c2ccc(Cl)s2)C(=O)NC1=S | 9.5% (inactive)
O=C(O)c1c[nH]c2ccc(S(=O)(=O)N(CCCl)CCCl)cc12 | 14% [zero marks the 3-SD hit cutoff] (inactive)
COc1ccc2c3c1OC1C(O)C=CC4C(C2)[N+](C)(C)CCC341 (stereo not given) | 11.5% (inactive)
O=C1NC(=S)N(c2ccc(F)cc2)C(=O)/C1=C/c1ccco1 | 22.1% (inactive)
COc1ccc2c(c1)/C(=C/c1cnc[nH]1)C(=O)N2 | 28% [zero marks the 3-SD hit cutoff] (inactive)
Cc1ccc(S(=O)(=O)NC(Cc2cnc[nH]2)C(=O)O)cc1 (stereo not given) | 7.9% [zero marks the 3-SD hit cutoff] (inactive)
N#CC1=C(N)Oc2c(c(=O)oc3ccccc23)C1c1cccnc1 (stereo not given) | 7.9% [zero marks the 3-SD hit cutoff] (inactive)
CCOC(=O)c1c(NS(=O)(=O)c2ccccc2)n(CCCOC)c2nc3ccccc3nc12 | 1.7% [zero marks the 3-SD hit cutoff] (inactive)
C=CCn1c(O)c(/C=C2/C=c3ccccc3=N2)c(=O)[nH]c1=S | 3.2% (inactive)
CN1C(=O)/C(=C\c2ccc(Br)s2)C(=O)NC1=S | 6.5% (inactive)
Oc1cccc2cccnc12 | 24.3% [zero marks the 3-SD hit cutoff] (inactive)
Cc1ccccc1N1C(=O)/C(=C/c2ccco2)C(=O)NC1=S | 15% (inactive)
O=C1CC(=O)N(c2cccc(C(F)(F)F)c2)C(=O)N1 | 10.7% [zero marks the 3-SD hit cutoff] (inactive)
O=c1[nH]c(=S)[nH]c(O)c1N=Nc1ccc(S(=O)(=O)N2CCc3ccccc32)cc1 | 7.8% (inactive)
O=C1NC(=O)C(=Cc2ccc(-c3ccc(Cl)cc3)o2)C(=O)N1 | 11% (inactive)
